Key:
Test in all cases: DAPPL (digital affinity profiling via proximity ligation, sequencing); 10 mM Tris-HCl pH 7.5, 50 mM NaCl, 1 mM DTT, 4% glycerol, room temperature, 30 min; GST-TFs on glutathione beads, 16-mer random dsDNA library, 0.1% formaldehyde crosslink after washing; high values mean tight binding
FLI1 = biological target: T1, FLI1 (Homo sapiens, UniProt Q01543 1-452); conditions: protein: recombinant; tags: N-terminal GST; dsDNA, one strand shown
T1 sequence: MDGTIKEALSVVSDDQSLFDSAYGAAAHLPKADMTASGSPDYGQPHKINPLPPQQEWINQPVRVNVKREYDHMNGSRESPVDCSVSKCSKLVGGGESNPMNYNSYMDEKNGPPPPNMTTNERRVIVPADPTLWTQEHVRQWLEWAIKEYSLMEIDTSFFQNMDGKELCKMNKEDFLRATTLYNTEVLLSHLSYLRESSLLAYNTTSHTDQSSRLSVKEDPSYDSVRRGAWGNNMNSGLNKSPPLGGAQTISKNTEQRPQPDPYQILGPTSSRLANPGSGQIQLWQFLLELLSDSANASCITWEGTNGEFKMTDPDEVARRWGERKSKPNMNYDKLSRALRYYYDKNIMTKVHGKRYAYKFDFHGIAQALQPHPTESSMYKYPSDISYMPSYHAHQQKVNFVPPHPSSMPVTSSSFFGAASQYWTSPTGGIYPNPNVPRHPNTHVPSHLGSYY
Outline: (§1)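 Sequencing on an Illumina NextSeq500 followed washing, crosslinking with 0.1% formaldehyde, proximity ligation (BsaI/T4 ligase, 1 h, 37 °C) and PCR amplification of pools that had been incubated for 30 min at room temperature with 200 nmole of a random double-stranded 16-mer DNA library in Tris/NaCl/DTT/glycerol buffer. Each pool held DNA-barcoded human transcription factors, expressed in yeast as GST fusions and captured on glutathione beads, plus a tag-only sample. Binding signal is a hexamer's read frequency for a factor divided by its frequency in the tag-only sample.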

ELK1 = biological target: T2, ELK1 (Homo sapiens, UniProt P19419 1-428); conditions: protein: recombinant; tags: N-terminal GST; dsDNA, one strand shown
T2 sequence: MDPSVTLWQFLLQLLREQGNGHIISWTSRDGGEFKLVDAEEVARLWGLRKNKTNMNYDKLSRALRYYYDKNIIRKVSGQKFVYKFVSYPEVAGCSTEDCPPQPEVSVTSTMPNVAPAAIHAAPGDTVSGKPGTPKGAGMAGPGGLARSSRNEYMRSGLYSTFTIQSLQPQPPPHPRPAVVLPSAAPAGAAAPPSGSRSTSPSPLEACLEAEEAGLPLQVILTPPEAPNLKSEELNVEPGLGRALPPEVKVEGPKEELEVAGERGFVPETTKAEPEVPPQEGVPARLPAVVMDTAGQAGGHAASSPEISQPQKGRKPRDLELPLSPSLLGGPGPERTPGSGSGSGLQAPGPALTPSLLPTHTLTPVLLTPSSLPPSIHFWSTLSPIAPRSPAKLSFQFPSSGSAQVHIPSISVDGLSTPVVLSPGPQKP
Outline: as §1

GABPA = biological target: T3, GABPA (Homo sapiens, UniProt Q06546 1-454); conditions: protein: recombinant; tags: N-terminal GST; dsDNA, one strand shown
T3 sequence: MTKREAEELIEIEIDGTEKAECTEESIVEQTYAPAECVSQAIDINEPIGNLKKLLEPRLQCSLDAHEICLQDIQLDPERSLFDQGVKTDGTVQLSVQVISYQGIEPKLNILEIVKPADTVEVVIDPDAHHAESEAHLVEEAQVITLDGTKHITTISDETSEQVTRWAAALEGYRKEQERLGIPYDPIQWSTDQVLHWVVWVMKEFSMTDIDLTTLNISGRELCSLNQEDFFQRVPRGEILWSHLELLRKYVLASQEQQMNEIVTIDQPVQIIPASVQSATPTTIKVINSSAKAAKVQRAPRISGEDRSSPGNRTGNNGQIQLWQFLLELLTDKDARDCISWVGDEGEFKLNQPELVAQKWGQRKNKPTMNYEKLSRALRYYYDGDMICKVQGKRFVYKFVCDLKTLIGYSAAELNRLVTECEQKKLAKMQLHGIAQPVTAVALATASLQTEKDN
Outline: as §1

ERG = biological target: T4, ERG (Homo sapiens, UniProt P11308 1-479); conditions: protein: recombinant; tags: N-terminal GST; dsDNA, one strand shown
T4 sequence: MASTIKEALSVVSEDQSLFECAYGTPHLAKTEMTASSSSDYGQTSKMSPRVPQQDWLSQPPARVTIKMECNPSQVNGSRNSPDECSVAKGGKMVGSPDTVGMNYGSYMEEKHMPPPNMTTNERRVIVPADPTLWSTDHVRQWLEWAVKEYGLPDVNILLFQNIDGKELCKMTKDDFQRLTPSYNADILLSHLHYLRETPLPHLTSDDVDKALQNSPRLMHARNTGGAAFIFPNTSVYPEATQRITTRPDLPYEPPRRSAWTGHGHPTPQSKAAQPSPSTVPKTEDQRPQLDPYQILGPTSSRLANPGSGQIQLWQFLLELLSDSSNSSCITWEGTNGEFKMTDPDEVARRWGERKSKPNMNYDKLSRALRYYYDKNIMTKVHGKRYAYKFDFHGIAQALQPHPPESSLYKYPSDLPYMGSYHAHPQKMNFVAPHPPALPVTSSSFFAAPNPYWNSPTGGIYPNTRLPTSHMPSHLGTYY
Outline: as §1

ELF1 = ELF1 (Homo sapiens, UniProt P32519 1-619); conditions: protein: recombinant; tags: N-terminal GST; dsDNA, one strand shown
Sequence of ELF1 (P32519 whole entry): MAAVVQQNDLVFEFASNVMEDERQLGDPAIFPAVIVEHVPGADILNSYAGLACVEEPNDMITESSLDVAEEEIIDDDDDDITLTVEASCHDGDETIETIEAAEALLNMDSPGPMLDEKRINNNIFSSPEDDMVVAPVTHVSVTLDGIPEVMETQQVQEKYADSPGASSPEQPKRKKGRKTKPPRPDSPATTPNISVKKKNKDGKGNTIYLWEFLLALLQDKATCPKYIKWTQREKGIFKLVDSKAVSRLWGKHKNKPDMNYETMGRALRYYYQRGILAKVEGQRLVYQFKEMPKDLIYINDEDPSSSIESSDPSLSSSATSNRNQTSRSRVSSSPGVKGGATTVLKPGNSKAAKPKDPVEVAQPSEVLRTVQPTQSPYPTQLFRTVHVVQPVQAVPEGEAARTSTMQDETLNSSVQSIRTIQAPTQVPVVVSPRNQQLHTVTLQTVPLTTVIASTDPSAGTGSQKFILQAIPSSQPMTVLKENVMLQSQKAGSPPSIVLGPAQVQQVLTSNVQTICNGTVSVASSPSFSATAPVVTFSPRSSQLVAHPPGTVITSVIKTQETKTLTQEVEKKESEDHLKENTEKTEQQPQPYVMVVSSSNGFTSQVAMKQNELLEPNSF
Outline: as §1

EHF = biological target: T5, EHF (Homo sapiens, UniProt Q9NZC4 1-300); conditions: protein: recombinant; tags: N-terminal GST; dsDNA, one strand shown
T5 sequence: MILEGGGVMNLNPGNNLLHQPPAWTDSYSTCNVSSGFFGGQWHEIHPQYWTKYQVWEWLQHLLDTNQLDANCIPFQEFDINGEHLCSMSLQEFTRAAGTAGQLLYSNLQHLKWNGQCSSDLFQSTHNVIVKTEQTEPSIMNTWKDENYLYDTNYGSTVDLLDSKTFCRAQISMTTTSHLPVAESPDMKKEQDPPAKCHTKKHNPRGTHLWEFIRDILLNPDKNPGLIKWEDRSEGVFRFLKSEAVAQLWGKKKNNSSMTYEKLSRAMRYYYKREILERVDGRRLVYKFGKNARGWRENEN
Outline: as §1

SPI1 = SPI1 (Homo sapiens, UniProt P17947 1-270); conditions: protein: recombinant; tags: N-terminal GST; dsDNA, one strand shown
Outline: as §1

SPIB = SPIB (Homo sapiens, UniProt Q01892 1-262); conditions: protein: recombinant; tags: N-terminal GST; dsDNA, one strand shown
Sequence of SPIB (Q01892 whole entry): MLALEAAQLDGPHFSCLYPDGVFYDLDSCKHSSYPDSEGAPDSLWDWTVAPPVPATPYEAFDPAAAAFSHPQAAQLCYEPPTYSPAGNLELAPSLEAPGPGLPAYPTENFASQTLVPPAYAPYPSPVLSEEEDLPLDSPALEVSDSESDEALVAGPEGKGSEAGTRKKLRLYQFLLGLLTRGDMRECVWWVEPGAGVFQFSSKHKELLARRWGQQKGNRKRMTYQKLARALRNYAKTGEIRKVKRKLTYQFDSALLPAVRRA
Outline: as §1

ELK3 = biological target: T6, ELK3 (Homo sapiens, UniProt P41970 1-407); conditions: protein: recombinant; tags: N-terminal GST; dsDNA, one strand shown
T6 sequence: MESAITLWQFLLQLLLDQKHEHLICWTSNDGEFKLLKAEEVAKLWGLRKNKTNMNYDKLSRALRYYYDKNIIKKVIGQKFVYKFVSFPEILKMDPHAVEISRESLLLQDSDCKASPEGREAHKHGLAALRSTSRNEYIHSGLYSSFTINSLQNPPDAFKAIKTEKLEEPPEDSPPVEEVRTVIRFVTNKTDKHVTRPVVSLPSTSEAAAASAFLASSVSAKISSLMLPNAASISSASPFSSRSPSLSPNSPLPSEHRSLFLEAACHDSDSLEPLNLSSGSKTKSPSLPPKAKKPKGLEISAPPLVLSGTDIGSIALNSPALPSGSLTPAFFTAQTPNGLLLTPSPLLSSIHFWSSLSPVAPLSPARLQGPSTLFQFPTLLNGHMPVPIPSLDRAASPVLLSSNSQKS
Outline: as §1

FEV = biological target: T7, FEV (Homo sapiens, UniProt Q99581 1-238); conditions: protein: recombinant; tags: N-terminal GST; dsDNA, one strand shown
T7 sequence: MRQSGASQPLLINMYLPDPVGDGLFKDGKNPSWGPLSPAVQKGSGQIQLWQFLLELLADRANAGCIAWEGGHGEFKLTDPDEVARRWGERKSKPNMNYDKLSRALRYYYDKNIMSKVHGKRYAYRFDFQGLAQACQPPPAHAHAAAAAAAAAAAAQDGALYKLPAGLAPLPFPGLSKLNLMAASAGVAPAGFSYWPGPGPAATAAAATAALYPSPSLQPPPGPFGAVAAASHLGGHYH
Outline: as §1

ETV5 = ETV5 (Homo sapiens, UniProt P41161 1-510); conditions: protein: recombinant; tags: N-terminal GST; dsDNA, one strand shown
Sequence of ETV5 (P41161 whole entry): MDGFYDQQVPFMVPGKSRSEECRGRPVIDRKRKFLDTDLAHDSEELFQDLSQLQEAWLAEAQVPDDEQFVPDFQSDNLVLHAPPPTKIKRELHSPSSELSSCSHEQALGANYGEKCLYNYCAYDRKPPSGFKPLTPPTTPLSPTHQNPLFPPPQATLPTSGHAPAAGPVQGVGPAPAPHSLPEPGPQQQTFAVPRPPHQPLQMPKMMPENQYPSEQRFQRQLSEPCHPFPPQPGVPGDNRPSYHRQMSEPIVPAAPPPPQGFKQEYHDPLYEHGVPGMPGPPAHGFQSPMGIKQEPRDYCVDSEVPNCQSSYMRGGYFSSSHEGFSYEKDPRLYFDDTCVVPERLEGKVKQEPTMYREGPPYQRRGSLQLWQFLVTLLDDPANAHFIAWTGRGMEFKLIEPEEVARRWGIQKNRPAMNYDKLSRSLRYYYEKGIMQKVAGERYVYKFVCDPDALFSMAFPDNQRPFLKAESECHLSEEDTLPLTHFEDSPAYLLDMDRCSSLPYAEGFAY
Outline: as §1

HSF1 = HSF1 (Homo sapiens, UniProt Q00613 1-529); conditions: protein: recombinant; tags: N-terminal GST; chain copies: 3; dsDNA, one strand shown
Sequence of HSF1 (Q00613 whole entry): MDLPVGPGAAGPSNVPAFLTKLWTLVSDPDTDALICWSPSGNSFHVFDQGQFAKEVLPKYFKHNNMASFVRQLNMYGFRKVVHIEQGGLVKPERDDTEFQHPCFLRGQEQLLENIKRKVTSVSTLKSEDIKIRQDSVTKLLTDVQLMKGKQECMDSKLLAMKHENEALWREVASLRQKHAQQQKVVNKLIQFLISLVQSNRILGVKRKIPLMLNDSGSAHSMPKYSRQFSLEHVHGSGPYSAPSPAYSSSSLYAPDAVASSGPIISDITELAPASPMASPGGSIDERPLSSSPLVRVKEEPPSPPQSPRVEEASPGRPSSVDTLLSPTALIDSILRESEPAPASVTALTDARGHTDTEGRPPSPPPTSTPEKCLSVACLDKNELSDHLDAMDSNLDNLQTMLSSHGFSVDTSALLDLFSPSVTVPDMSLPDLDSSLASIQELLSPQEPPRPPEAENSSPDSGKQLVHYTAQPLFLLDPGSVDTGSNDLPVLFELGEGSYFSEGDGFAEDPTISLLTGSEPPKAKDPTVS
Outline: as §1

SPIC = biological target: T8, SPIC (Homo sapiens, UniProt Q8N5J4 1-248); conditions: protein: recombinant; tags: N-terminal GST; dsDNA, one strand shown
T8 sequence: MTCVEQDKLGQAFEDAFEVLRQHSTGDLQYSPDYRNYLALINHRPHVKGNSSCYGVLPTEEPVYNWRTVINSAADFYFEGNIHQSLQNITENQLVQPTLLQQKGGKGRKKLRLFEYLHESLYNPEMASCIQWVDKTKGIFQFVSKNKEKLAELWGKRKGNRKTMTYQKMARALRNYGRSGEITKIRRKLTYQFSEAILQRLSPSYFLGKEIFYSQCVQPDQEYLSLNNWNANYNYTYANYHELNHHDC
Outline: as §1

ELF4 = ELF4 (Homo sapiens, UniProt Q99607 1-663); conditions: protein: recombinant; tags: N-terminal GST; dsDNA, one strand shown
Sequence of ELF4 (Q99607 whole entry): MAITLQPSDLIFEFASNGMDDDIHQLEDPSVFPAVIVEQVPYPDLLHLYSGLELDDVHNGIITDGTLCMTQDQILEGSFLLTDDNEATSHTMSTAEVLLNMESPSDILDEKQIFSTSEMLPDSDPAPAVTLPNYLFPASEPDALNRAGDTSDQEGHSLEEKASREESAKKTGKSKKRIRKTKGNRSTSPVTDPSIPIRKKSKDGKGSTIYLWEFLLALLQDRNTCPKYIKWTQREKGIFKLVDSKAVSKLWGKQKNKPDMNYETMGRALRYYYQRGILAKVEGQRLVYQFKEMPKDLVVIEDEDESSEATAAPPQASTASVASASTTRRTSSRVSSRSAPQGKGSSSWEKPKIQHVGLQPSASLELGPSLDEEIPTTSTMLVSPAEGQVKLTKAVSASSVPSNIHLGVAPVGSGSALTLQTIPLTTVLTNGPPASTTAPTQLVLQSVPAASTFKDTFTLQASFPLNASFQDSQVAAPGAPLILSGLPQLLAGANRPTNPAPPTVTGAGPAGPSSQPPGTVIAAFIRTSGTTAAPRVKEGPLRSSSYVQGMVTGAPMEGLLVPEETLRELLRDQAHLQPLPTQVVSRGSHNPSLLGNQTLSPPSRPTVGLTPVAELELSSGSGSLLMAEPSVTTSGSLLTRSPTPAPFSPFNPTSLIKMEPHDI
Outline: as §1

ELK4 = biological target: T9, ELK4 (Homo sapiens, UniProt P28324-2 1-405); conditions: protein: recombinant; tags: N-terminal GST; dsDNA, one strand shown
T9 sequence: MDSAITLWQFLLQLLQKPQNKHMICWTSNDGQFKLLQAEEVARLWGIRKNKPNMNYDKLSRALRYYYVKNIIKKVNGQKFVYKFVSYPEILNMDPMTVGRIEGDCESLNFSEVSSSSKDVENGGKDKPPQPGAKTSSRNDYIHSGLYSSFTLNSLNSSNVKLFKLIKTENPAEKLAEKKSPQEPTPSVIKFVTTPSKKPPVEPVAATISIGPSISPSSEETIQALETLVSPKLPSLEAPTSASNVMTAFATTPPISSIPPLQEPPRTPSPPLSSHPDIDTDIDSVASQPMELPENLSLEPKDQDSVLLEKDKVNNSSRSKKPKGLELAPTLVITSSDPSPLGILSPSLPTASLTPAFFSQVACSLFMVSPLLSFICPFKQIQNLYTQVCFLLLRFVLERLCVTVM
Outline: as §1

ETV2 = biological target: T10, ETV2 (Homo sapiens, UniProt O00321 1-342); conditions: protein: recombinant; tags: N-terminal GST; dsDNA, one strand shown
T10 sequence: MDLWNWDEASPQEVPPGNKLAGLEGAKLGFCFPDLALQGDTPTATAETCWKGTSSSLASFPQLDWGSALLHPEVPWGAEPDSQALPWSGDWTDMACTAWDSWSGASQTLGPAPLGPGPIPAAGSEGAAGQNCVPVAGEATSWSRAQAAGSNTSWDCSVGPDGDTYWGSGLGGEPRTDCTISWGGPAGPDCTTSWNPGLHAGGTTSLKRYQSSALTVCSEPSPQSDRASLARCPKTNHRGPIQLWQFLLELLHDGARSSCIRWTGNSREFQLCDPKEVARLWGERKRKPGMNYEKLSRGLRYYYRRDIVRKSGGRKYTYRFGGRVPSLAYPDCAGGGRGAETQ
Outline: as §1

ELF3 = biological target: T11, ELF3 (Homo sapiens, UniProt P78545 1-371); conditions: protein: recombinant; tags: N-terminal GST; dsDNA, one strand shown
T11 sequence: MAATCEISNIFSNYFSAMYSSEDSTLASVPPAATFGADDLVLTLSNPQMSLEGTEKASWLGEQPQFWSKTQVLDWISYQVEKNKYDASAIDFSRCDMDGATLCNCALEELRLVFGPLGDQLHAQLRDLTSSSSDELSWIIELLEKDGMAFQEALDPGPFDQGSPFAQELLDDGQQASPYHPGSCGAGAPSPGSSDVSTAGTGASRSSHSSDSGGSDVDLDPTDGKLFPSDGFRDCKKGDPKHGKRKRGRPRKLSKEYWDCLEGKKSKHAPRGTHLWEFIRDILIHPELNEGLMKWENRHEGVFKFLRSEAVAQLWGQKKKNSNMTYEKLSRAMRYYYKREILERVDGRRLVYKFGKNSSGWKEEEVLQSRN
Outline: as §1

CRX = CRX (Homo sapiens, UniProt O43186 1-299); conditions: protein: recombinant; tags: N-terminal GST; dsDNA, one strand shown
Sequence of CRX (O43186 whole entry): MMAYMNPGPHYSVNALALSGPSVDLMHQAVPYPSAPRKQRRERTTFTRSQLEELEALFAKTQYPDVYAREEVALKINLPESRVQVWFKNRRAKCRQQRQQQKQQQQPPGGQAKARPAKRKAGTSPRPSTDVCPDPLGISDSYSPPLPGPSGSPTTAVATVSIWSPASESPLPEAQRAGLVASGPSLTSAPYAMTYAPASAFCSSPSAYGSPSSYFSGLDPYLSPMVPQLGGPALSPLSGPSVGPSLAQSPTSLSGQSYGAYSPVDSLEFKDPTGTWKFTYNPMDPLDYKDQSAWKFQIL
Outline: as §1

ETV1 = ETV1 (Homo sapiens, UniProt P50549 1-477); conditions: protein: recombinant; tags: N-terminal GST; dsDNA, one strand shown
Sequence of ETV1 (P50549 whole entry): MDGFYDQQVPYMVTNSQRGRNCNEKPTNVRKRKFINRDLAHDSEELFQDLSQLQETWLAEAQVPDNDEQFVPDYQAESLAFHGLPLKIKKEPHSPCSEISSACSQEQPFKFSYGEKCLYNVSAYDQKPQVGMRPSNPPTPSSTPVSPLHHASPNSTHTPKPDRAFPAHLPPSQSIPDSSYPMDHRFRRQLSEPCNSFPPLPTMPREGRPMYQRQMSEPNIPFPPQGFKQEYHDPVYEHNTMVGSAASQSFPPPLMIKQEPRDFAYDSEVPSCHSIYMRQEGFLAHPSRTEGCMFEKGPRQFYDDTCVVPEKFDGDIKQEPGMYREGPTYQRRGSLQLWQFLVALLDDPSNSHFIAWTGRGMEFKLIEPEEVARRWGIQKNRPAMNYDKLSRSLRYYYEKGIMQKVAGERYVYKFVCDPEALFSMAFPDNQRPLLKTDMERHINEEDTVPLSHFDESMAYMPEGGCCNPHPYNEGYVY
Outline: as §1

Sequence: ATATGC
- binding signal (FLI1): 1.09 fold enrichment (6-mer frequency, TF over GST control)
- binding signal (ELK1): 1.15 fold enrichment (6-mer frequency, TF over GST control)
- binding signal (GABPA): 1.15 fold enrichment (6-mer frequency, TF over GST control)
- binding signal (ERG): 1.13 fold enrichment (6-mer frequency, TF over GST control)
- binding signal (ELF1): 1.1 fold enrichment (6-mer frequency, TF over GST control)
- binding signal (EHF): 1.08 fold enrichment (6-mer frequency, TF over GST control)
- binding signal (SPI1): 1.16 fold enrichment (6-mer frequency, TF over GST control)
- binding signal (SPIB): 1.07 fold enrichment (6-mer frequency, TF over GST control)
- binding signal (ELK3): 1.05 fold enrichment (6-mer frequency, TF over GST control)
- binding signal (FEV): 1.11 fold enrichment (6-mer frequency, TF over GST control)
- binding signal (ETV5): 1.15 fold enrichment (6-mer frequency, TF over GST control)
- binding signal (HSF1): 1.01 fold enrichment (6-mer frequency, TF over GST control)
- binding signal (SPIC): 1.4 fold enrichment (6-mer frequency, TF over GST control)
- binding signal (ELF4): 1.1 fold enrichment (6-mer frequency, TF over GST control)
- binding signal (ELK4): 1.28 fold enrichment (6-mer frequency, TF over GST control)
- binding signal (ETV2): 1.06 fold enrichment (6-mer frequency, TF over GST control)
- binding signal (ELF3): 1.09 fold enrichment (6-mer frequency, TF over GST control)
- binding signal (CRX): 1.01 fold enrichment (6-mer frequency, TF over GST control)
- binding signal (ETV1): 1.11 fold enrichment (6-mer frequency, TF over GST control)
